{"source": "PubChem BioAssay AID1851", "about": "(National Center for Advancing Translational Sciences (NCATS), 2009)", "note": "Hit rate of the full screen: of about 16,000 compounds, about 4,000 (25%) were called active. Inconclusive results (about 26%) are left out. The list is a sample of the results. Values without a mark were called inactive. The call rests on the fitted dose curve; in most records, active means well fitted curve in the direction sought with a large enough effect; inconclusive means small, poorly fitted or top-dose-only effect, or effect the other way; inactive means no such curve, though single readings can be large or run the other way. On the % scale 0 is the no-effect control and ±100 the full control effect."}
{"target": "Cytochrome P450 2C9 (Homo sapiens) (UniProt P11712)", "sequence (P11712 whole entry, looked up)": "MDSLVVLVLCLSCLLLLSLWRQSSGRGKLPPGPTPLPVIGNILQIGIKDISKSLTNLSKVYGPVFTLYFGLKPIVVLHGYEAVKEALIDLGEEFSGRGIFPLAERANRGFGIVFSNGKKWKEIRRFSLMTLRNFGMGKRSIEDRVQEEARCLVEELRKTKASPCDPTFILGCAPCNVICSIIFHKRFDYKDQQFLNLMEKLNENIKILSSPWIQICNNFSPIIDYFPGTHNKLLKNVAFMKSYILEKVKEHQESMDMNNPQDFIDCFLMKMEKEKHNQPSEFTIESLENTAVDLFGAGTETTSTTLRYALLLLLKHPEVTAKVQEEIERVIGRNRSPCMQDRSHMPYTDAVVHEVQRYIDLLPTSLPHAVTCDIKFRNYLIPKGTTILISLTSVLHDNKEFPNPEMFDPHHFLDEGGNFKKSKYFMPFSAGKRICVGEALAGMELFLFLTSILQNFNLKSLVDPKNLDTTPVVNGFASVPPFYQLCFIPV", "experiment": "Cytochrome panel assay with activity outcomes", "details": "recombinant CYP, pro-luciferin dealkylation, luminescence, p450-cyp2c9; series mostly up to 57.1 µM; activity, negative = inhibition: at the top concentration"}
{"smiles": "Cn1c(CNC(=O)Nc2ccccc2)nnc1SCc1ccccc1", "AC50": "8.91 µM (active)"}
{"smiles": "COc1cc(CNC(=O)CCCC/C=C\\C(C)C)ccc1O", "AC50": "2 µM (active)"}
{"smiles": "COc1ccc2cc3cc(C(=O)NCc4ccc5c(c4)OCO5)oc3nc2c1", "AC50": "4.47 µM (active)"}
{"smiles": "C=C[C@@]1(C)CC(=O)[C@@]2(O)[C@@]3(C)[C@@H](O)CCC(C)(C)[C@@H]3[C@H](O)[C@H](OC(C)=O)[C@@]2(C)O1", "activity, negative = inhibition": "1.57%"}
{"smiles": "COc1ccc2[nH]cc(CCNc3ncnc4ccc(-c5ccccc5CN(C)C)cc34)c2c1", "activity, negative = inhibition": "-13.9% [at 2.29 µM]"}
{"smiles": "Cc1noc(C)c1-c1cc(NCc2cccs2)ncn1", "activity, negative = inhibition": "17.3% [at 2.29 µM]"}
{"smiles": "COc1ccc2c(c1)Cc1sc(NC(=O)c3ccco3)nc1-2", "AC50": "10 µM (active)"}
{"smiles": "Clc1ccccc1-c1ccc2ncnc(NC3CCNCC3)c2c1", "activity, negative = inhibition": "20.4% [at 2.29 µM]"}
{"smiles": "CC(=O)COC(=O)CCc1nc2ccccc2[nH]c1=O", "activity, negative = inhibition": "-22.1%"}
{"smiles": "COc1ccc(C(=O)N2CCC3(CCN(Cc4cc(C(F)(F)F)cc(C(F)(F)F)c4)CC3)CC2)cc1", "activity, negative = inhibition": "13%"}
{"smiles": "COc1ccccc1-c1ccc2ncnc(N(C)C)c2c1", "activity, negative = inhibition": "-21.1% [at 2.29 µM]"}
{"smiles": "O=C(NCCN1CCN(C(=O)c2cc3ccccc3oc2=O)CC1)c1cc2ccccc2oc1=O", "activity, negative = inhibition": "-15.3%"}
{"smiles": "CN1CCc2c(c3ccccc3n2C)C1", "activity, negative = inhibition": "-11.6%"}
{"smiles": "Cc1ccc(SC(C)C(=O)NCc2cccnc2)cc1", "note": "(stereo unspecified)", "AC50": "8.91 µM (active)"}
{"smiles": "O=C1CC2(CCCC2)CC(=O)N1CCCCNC[C@H]1COc2ccccc2O1", "activity, negative = inhibition": "-16.7%"}
{"smiles": "COc1cccc(-c2cc3nc(-c4ccccc4)cc(N4CCC5(CC4)OCCO5)n3n2)c1", "AC50": "2.82 µM (active)"}
{"smiles": "Cc1ccc2nc(SCC(=O)NCc3cccs3)c(C#N)cc2c1", "activity, negative = inhibition": "-10.6%"}
{"smiles": "COc1ccccc1Nc1nc(-c2sc(NC(=O)c3ccccc3)nc2C)cs1", "AC50": "2.24 µM (active)"}
{"smiles": "O=C1[C@@H]2[C@H]3[C@H](O)[C@H](O)C/C(=N/OC[C@@H](O)COCc4ccco4)[C@H]3CC[C@H]2C(=O)N1c1ccc(F)cc1F", "activity, negative = inhibition": "-12.6% [at 11.4 µM]"}
{"smiles": "Cc1noc(C)c1C(=O)N1CCC2(CCCN(C(=O)Nc3cccc(F)c3)C2)CC1", "activity, negative = inhibition": "3.2%"}
{"smiles": "CCOC(=O)c1cnn(CCOC(=O)C(C)(C)C)c1NC(=O)C(C)(C)C", "activity, negative = inhibition": "-32.9%"}
{"smiles": "COc1cccc([C@@H]2Oc3ccc(OC)cc3C(=O)[C@H]2O)c1", "activity, negative = inhibition": "-9.12% [at 11.4 µM]"}
{"smiles": "CC1(C)[C@@H]2CC[C@]1(CC(=O)O)[C@H](Cl)C2", "activity, negative = inhibition": "4.29% [at 11.4 µM]"}
{"smiles": "CN1CCN(NC(=O)c2ccccc2F)CC1", "activity, negative = inhibition": "-0.803%"}
{"smiles": "O=C(O)c1ccccc1C(=O)Nc1ccc(S(=O)(=O)Nc2nccs2)cc1", "activity, negative = inhibition": "-19.3% [at 25.6 µM]"}
{"smiles": "COc1ccc(C2CC(=O)CC(=O)C2n2cncn2)cc1", "note": "(stereo unspecified)", "activity, negative = inhibition": "-4.99%"}
{"smiles": "O=C(c1ccc(Cl)cc1)N1CCN(C(=O)c2ccco2)CC1", "activity, negative = inhibition": "-19.8%"}
{"smiles": "Cc1c(Cl)cccc1NC(=O)CC1NCCNC1=O", "note": "(stereo unspecified)", "activity, negative = inhibition": "-4.3%"}
{"smiles": "Cc1cccc(N2CCN(c3ccc(NC(=O)/C=C(/C(=O)O)c4ccccc4)cc3)CC2)c1", "activity, negative = inhibition": "-27%"}
{"smiles": "N#C/C(=C\\c1ccc(O)c(O)c1)C(=O)c1ccc(O)c(O)c1", "activity, negative = inhibition": "11.7%"}
{"smiles": "COC(=O)C1CCN(CC(=O)Nc2sc3c(c2C#N)CCC3)CC1", "AC50": "5.62 µM (active)"}
{"smiles": "COC(=O)[C@@]1(Cc2ccccc2)[C@H]2c3cc(C(=O)N4CCCC4)n(Cc4cccc5ccccc45)c3C[C@H]2CN1C(=O)c1ccccc1", "AC50": "0.251 µM (active)"}
{"smiles": "CCCC[P+](CCCC)(CCCC)Cc1ccc(NC(=O)[C@@H](Cc2ccc3ccccc3c2)NC(=NC2CCCCC2)NC2CCCCC2)cc1", "activity, negative = inhibition": "0.236%"}
{"smiles": "CC[N+](CC)(CC(=O)Nc1c(C)cccc1C)Cc1ccccc1", "activity, negative = inhibition": "-17.2% [at 25.6 µM]"}
{"smiles": "O=C1[C@H]2[C@H]3[C@H](O)[C@H](O)C/C(=N/OC[C@@H](O)COCc4ccco4)[C@H]3CC[C@@H]2C(=O)N1C[C@@H]1CCCO1", "activity, negative = inhibition": "7.75% [at 11.4 µM]"}
{"smiles": "O=C(O)NCC1CCCCC1", "note": "(tested in a mixture with another compound)", "activity, negative = inhibition": "-18.2% [at 11.4 µM]"}
{"smiles": "CCCCCCCC/C=C\\CCCCCCCC(=O)NCCc1ccc(O)c(O)c1", "AC50": "1.58 µM (active)"}
{"smiles": "CCCCN1C(=O)C(NC(=O)C2CC2)(C(F)(F)F)C2=C1CC(C)(C)CC2=O", "note": "(stereo unspecified)", "AC50": "6.31 µM (active)"}
{"smiles": "CCCOc1ccc(-c2nc(N)n[nH]2)cc1", "activity, negative = inhibition": "-24.8%"}
{"smiles": "Cc1cnc(CNc2ncnc3ccc(-c4cccc(C#N)c4)cc23)cn1", "activity, negative = inhibition": "-16.4% [at 2.29 µM]"}
{"smiles": "Cc1ccc(OCC(=O)N/N=C\\c2c(C)n(C)c3ccccc23)c([N+](=O)[O-])c1", "activity, negative = inhibition": "-12%"}
{"smiles": "COc1cccc(Cn2c(=O)c(-c3cccc(C#N)c3)nc3cnc(OC)nc32)c1", "AC50": "12.6 µM (active)"}
{"smiles": "COc1ccc2c(c1)c(CC(=O)N1CCOCC1)c(C)n2C(=O)c1ccc(Cl)cc1", "activity, negative = inhibition": "-18%"}
{"smiles": "CS(=O)(=O)N1CCC[C@@]2(CCN(C(=O)Nc3cccc(F)c3)C2)C1", "activity, negative = inhibition": "3.71%"}
{"smiles": "COc1cccc(-c2ccc3ncnc(N4CCOCC4)c3c2)c1", "activity, negative = inhibition": "-6.77% [at 2.29 µM]"}
{"smiles": "O=C(NCCOC(=O)c1ccc(C(=O)OCCNC(=O)c2cccnc2)s1)c1cccnc1", "AC50": "3.98 µM (active)"}
